Assay results taken from PubChem BioAssay (Tox21).
Values joined by “and” are separate entries in the source; they are usually repeats but may differ in a detail not shown here. Equal values may be shown once. Results filed as inconclusive are left out. Entries that show only a call come without a potency. Some structures have more than one record in an assay (separate samples or runs), and their calls can disagree. Active and inactive are the calls of the source. Unless noted, calls follow the shape of the dose curve; as a rule, active = well fitted curve in the direction sought with a large enough effect in the repeat runs; inconclusive = weak or mixed curves; inactive = no such curve, though single readings can be large; an effect the other way counts as inactive or inconclusive.

What was measured:
[1] = qHTS assay to identify aromatase inhibitors - cell viability counter screen (AID 743084);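 also: cells stimulated with testosterone during compound exposure; nearly all actives have a fitted effect of over 55% in size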; also: potency is read from the fitted curve at half-maximal effect
[2] = target: Aryl hydrocarbon receptor (Homo sapiens) (UniProt P35869); assay: qHTS assay to identify small molecule that activate the aryl hydrocarbon receptor (AhR) signaling pathway (AID 743085); also: nearly all actives have a fitted effect of over 15% in size; also: potency is read from the fitted curve at half-maximal effect;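 as to activation: HG2L7.5c1 human HepG2 liver cells with stably integrated DRE-driven firefly reporter; series mostly up to about 70 µM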
Procedure, shortened: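 HepG2 cells stably carrying a 20-DRE firefly luciferase reporter (HG2L7.5c1) treated with compound for 24 hr at 37C. Luciferase read by ONE-Glo luminescence, with CellTiter-Fluor viability read first.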

[3] = qHTS assay to identify small molecule that activate the aryl hydrocarbon receptor (AhR) signaling pathway - cell viability counter screen (AID 743086); also: nearly all actives have a fitted effect of over 45% in size; also: potency is read from the fitted curve at half-maximal effect
Procedure, shortened: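 HepG2-AhR-luc (HG2L7.5c1) cells, 4000/well, treated 24 h at 37 C with compound; viability measured as CellTiter-Fluor fluorescence after 30 min in the same wells as the luciferase read.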

[4] = target: Peroxisome proliferator-activated receptor gamma (Homo sapiens) (UniProt P37231); assay: qHTS assay to identify small molecule agonists of the peroxisome proliferator-activated receptor gamma (PPARg) signaling pathway (AID 743094; active = well fitted activation curve with a large enough effect in the signal ratio in the repeat runs, not every such curve was filed as active; the % refers to the signal ratio)
Procedure, shortened: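 Agonism was assessed in a beta-lactamase reporter system, HEK293H cells with a stably integrated UAS-bla construct under PPARg control; the 17 h treatment at 37C preceded a 1 h room-temperature FRET substrate read.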

[5] = target: Peroxisome proliferator-activated receptor gamma (Homo sapiens) (UniProt P37231); assay: qHTS assay to identify small molecule antagonists of the peroxisome proliferator-activated receptor gamma (PPARg) signaling pathway (AID 743191; calls by dose curve; also: nearly all actives have a fitted effect of over 30% in size; also: potency is read from the fitted curve at half-maximal effect)
Procedure, shortened: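 GeneBLAzer PPARg UAS-bla HEK293H cells, 5 h post-plating, exposed to compounds 17 h at 37C. LiveBLAzer B/G FRET substrate added for 1 h at room temperature; beta-lactamase reporter read by fluorescence intensity.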

[6] = qHTS assay to identify small molecule antagonists of the peroxisome proliferator-activated receptor gamma (PPARg) signaling pathway - cell viability counter screen (AID 743194); conditions: Potency: co-treated with 50 nM rosiglitazone; also: nearly all actives have a fitted effect of over 55% in size
Procedure, shortened: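 Cytotoxicity counter screen in PPARg-bla HEK293H cells, same wells as reporter assay. Compounds plus 50 nM rosiglitazone (final) for 17 h at 37 C, then viability read by CellTiter-Glo luminescence.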

[7] = qHTS assay for small molecule agonists of the antioxidant response element (ARE) signaling pathway (AID 743202; active = well fitted activation curve with a large enough effect in the signal ratio in the repeat runs, not every such curve was filed as active; the % refers to the signal ratio)
Procedure, shortened: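 HepG2 ARE-bla cells; 16 h treatment at 37 C; FRET-based beta-lactamase fluorescence read after 2 h substrate incubation at room temperature.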

[8] = qHTS assay for small molecule agonists of the antioxidant response element (ARE) signaling pathway - cell viability counter screen (AID 743203; calls by dose curve; also: nearly all actives have a fitted effect of over 55% in size)
Procedure, shortened: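 ATP content via CellTiter-Glo luminescence served as the viability measure. Cells: ARE-bla HepG2, 2,000 per well. Exposure: 16 hrs, 37C/5% CO2.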

[9] = qHTS assay for small molecule activators of the heat shock response signaling pathway - cell viability counter screen (AID 743209); also: nearly all actives have a fitted effect of over 50% in size
Procedure, shortened: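 Compounds dissolved in DMSO were added to overnight-plated HSE-bla HeLa cells and left 5 h at 37 C. Cell viability was quantified by luminescence using CellTiter-Glo.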

[10] = qHTS assay for small molecule activators of the heat shock response signaling pathway (AID 743210; active = well fitted activation curve with a large enough effect in the signal ratio in the repeat runs, with a control signal flat, not every such curve was filed as active; the % refers to the signal ratio;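 also: HeLa cells with beta-lactamase reporter driven by heat shock elements; series mostly up to about 63 µM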)
Procedure, shortened: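 Following overnight attachment, HSE-bla HeLa cells received test compounds for 5 h at 37 C; beta-lactamase activity was then detected via FRET substrate fluorescence.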

Peroxisome proliferator-activated receptor gamma (Homo sapiens), sequence (P37231 whole entry, looked up): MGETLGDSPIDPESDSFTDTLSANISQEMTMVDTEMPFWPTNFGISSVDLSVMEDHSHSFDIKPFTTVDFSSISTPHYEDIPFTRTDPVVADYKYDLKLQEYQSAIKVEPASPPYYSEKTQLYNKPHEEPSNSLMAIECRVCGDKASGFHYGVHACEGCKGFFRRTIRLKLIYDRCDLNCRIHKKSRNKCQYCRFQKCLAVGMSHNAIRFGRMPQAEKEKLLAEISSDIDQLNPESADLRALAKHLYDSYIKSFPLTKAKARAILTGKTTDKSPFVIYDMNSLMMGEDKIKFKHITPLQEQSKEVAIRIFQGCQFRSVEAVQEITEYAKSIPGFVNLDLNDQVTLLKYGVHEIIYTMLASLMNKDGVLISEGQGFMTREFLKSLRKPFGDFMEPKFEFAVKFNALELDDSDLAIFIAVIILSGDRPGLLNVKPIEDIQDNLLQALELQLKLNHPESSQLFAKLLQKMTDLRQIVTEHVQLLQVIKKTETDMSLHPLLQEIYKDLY
Aryl hydrocarbon receptor (Homo sapiens), sequence (P35869 whole entry, looked up): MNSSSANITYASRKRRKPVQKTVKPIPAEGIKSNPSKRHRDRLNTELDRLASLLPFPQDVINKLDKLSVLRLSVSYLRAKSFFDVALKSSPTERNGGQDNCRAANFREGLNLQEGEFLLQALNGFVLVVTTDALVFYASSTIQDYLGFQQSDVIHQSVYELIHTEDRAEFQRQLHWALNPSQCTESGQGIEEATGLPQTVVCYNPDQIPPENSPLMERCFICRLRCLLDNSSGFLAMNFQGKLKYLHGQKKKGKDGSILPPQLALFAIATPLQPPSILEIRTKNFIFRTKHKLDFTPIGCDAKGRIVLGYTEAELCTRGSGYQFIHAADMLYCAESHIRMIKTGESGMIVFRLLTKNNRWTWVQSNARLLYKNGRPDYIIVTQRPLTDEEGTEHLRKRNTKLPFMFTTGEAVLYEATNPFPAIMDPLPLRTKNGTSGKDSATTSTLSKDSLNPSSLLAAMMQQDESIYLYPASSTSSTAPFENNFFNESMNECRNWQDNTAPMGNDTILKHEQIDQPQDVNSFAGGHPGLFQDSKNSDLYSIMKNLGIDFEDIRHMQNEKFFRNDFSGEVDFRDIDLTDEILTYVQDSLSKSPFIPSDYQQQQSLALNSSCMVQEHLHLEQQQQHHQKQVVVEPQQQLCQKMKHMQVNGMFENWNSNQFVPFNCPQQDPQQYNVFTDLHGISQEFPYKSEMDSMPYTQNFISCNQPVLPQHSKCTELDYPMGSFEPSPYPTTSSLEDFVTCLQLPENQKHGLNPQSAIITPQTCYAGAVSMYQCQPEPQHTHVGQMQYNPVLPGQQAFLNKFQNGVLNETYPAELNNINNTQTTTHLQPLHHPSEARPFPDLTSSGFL

Row | Compound | Potency [1] | Potency [2] | Potency [3] | Potency [4] | Potency [5] | Potency [6] | Potency [7] | Potency [8] | Potency [9] | Potency [10]
1 | CCOP(=O)(O)C(N)=O | inactive | inactive | inactive | inactive | inactive | inactive | inactive | inactive | inactive | inactive
2 | COc1ccc(C(O)(c2cncnc2)C2CC2)cc1 (stereo not given) | inactive | inactive | inactive | inactive | inactive | inactive | inactive | inactive | inactive | inactive
3 | NC(=S)c1c(Cl)cccc1Cl | inactive | inactive | inactive | inactive | inactive | inactive | inactive | inactive | inactive | inactive
4 | Oc1cccc(Cl)c1 | inactive | inactive | inactive | inactive | inactive | inactive | inactive | inactive | inactive | –
5 | CCOC(=O)c1cncn1C(C)c1ccccc1 (stereo not given) | inactive | inactive | inactive | inactive | inactive | inactive | inactive | inactive | inactive | inactive
6 | Cc1ccccc1 | inactive | inactive | inactive | inactive | inactive | inactive | inactive | inactive | inactive | inactive
7 | O=C(N[C@H]1CN2CCC1CC2)c1ccc2c(c1)OCCO2 | inactive | inactive | inactive | inactive | inactive | inactive | inactive | inactive | inactive | inactive
8 | O=C(NCNC(=O)NC1C(=O)NC(=O)N1CO)NC1C(=O)NC(=O)N1CO (stereo not given) | inactive | inactive | inactive | inactive | inactive | inactive | inactive | inactive | inactive | inactive
9 | C[Si](Cn1cncn1)(c1ccc(F)cc1)c1ccc(F)cc1 | 63.1 µM (active) and inactive | inactive | 28.2 µM (active) | inactive | inactive | inactive | inactive | inactive | inactive | inactive
10 | O=C(O)C(Cl)(Cl)Br | inactive | inactive | inactive | inactive | inactive | inactive | inactive | inactive | inactive | inactive
11 | CCC[N+](CCC)(CCC)CCC | inactive | inactive | inactive | inactive | inactive | inactive | inactive | inactive | inactive | –
12 | CCCC(C)(COC(N)=O)COC(=O)NC(C)C (stereo not given) | inactive | inactive | inactive | inactive | inactive | inactive | inactive | inactive | inactive | inactive
13 | CN1CC[C@]23c4c5ccc(O)c4O[C@H]2[C@@H](O)C=C[C@H]3[C@H]1C5 | inactive | inactive | inactive | inactive | inactive | inactive | inactive | inactive | inactive | –
14 | CCCC[N+](CCCC)(CCCC)CCCC | inactive | inactive | inactive | inactive | inactive | inactive | inactive | inactive | inactive | inactive
15 | CCCCC(CC)COC(=O)c1c(Br)c(Br)c(Br)c(Br)c1C(=O)OCC(CC)CCCC (stereo not given) | inactive | inactive | inactive | inactive | inactive | inactive | inactive | inactive | inactive | inactive
16 | CC(C)c1ccc(NC(=O)N(C)C)cc1 | inactive | 68.5 µM (active) | inactive | inactive | inactive | inactive | inactive | inactive | inactive | inactive
17 | NC(=O)CF | inactive | inactive | inactive | inactive | inactive | inactive | inactive | inactive | inactive | inactive
18 | CN(C)N | inactive | inactive | inactive | inactive | inactive | inactive | inactive | inactive | inactive | inactive
19 | Cc1cnc(C2=NC(C)(C(C)C)C(=O)N2)c(C(=O)O)c1 (stereo not given) | inactive | inactive | inactive | inactive | inactive | inactive | inactive | inactive | inactive | inactive
20 | CC(C)c1ccc(OP(=O)(Oc2ccc(C(C)C)cc2)Oc2ccc(C(C)C)cc2)cc1 | inactive | inactive | inactive | inactive | 38.9 µM (active) | inactive | inactive | inactive | inactive | inactive
21 | CCOP(=S)(S)OCC | inactive | inactive | inactive | inactive | inactive | inactive | inactive | inactive | inactive | inactive
22 | CC(C)[C@@H](C(=O)O[C@@H](C#N)c1cccc(Oc2ccccc2)c1)c1ccc(Cl)cc1 | inactive | inactive | inactive | inactive | inactive | inactive | inactive | inactive | inactive | –
23 | CCCCCBr | inactive | inactive | inactive | inactive | inactive | inactive | inactive | inactive | inactive | inactive

Row | Compound | Potency [1] | Potency [2] | Potency [3] | Potency [4] | Potency [5] | Potency [6] | Potency [7] | Potency [8] | Potency [9] | Potency [10]
24 | Nc1cc(Cl)cc(C(=O)O)c1Cl | inactive | inactive | inactive | inactive | inactive | inactive | inactive | inactive | inactive | inactive
25 | O=[N+]([O-])O[C@H]1CO[C@H]2[C@@H]1OC[C@H]2O[N+](=O)[O-] | inactive | inactive | inactive | inactive | inactive | inactive | inactive | inactive | inactive | inactive
26 | Cc1ccc(N)c(C)c1 | inactive | inactive | inactive | inactive | inactive | inactive | inactive | inactive | inactive | inactive
27 | C[N+]1(CCC(C(N)=O)(c2ccccc2)c2ccccc2)CCCCC1 | inactive | inactive | inactive | inactive | inactive | inactive | inactive | inactive | inactive | inactive
28 | O=CC=O | inactive | inactive | inactive | inactive | inactive | inactive | inactive | inactive | inactive | inactive
29 | CCCC[N+]1(C)[C@@H]2CC(OC(=O)[C@H](CO)c3ccccc3)C[C@H]1[C@@H]1O[C@@H]12 (stereo not given in full) | inactive | inactive | inactive | inactive | inactive | inactive | inactive | inactive | inactive | inactive
30 | C1CCNCC1 | inactive | inactive | inactive | inactive | inactive | inactive | inactive | inactive | inactive | inactive
31 | C[C@H]1O[C@H](OC2[C@@H](O)[C@@H](O)C(O)[C@H](O)[C@H]2O)[C@@H](N)C[C@@H]1N=C(N)C(=O)O (stereo not given in full) | inactive | inactive | inactive | inactive | inactive | inactive | inactive | inactive | inactive | inactive
32 | Clc1ccc2ccccc2c1 | inactive | inactive | inactive | inactive | inactive | inactive | inactive | inactive | inactive | inactive
33 | CC(C)(C)NCC(O)c1ccccc1Cl (stereo not given) | inactive | inactive | inactive | inactive | inactive | inactive | inactive | inactive | inactive | inactive
34 | CN(C1CCCCC1)C1CCCCC1 | inactive | inactive | inactive | inactive | inactive | inactive | inactive | inactive | inactive | inactive
35 | CCCCCl | inactive | inactive | inactive | inactive | inactive | inactive | inactive | inactive | inactive | inactive
36 | CCSCc1ccccc1OC(=O)NC | inactive | inactive | inactive | inactive | inactive | inactive | inactive | inactive | inactive | inactive
37 | OCC1CO1 (stereo not given) | inactive | inactive | inactive | inactive | inactive | inactive | inactive | inactive | inactive | inactive
38 | C[N+]1(CCF)[C@@H]2CC[C@H]1CC(OC(=O)C(O)(c1ccccc1)c1ccccc1)C2 (stereo not given in full) | inactive | inactive | inactive | inactive | inactive | inactive | inactive | inactive | inactive | inactive
39 | CCCN(CCC)c1c([N+](=O)[O-])cc(C(C)C)cc1[N+](=O)[O-] | inactive | inactive | inactive | inactive | inactive | inactive | inactive | inactive | inactive | inactive
40 | CC(C)(C)N(NC(=O)c1ccc(Cl)cc1)C(=O)c1ccccc1 | 7.65 µM (active) | inactive | 17.1 µM (active) | inactive | inactive | inactive | inactive | inactive | inactive | inactive
41 | Nc1cccc2ccccc12 | inactive | 27.5 µM (active) and 27.3 µM (active) | inactive | inactive | inactive | inactive | inactive | inactive | inactive | inactive
42 | OCCCl | inactive | inactive | inactive | inactive | inactive | inactive | inactive | inactive | inactive | inactive
43 | CCN(C(C)=O)c1cccc(-c2ccnc3c(C#N)cnn23)c1 | inactive | inactive | inactive | inactive | inactive | inactive | inactive | inactive | inactive | inactive
44 | CC(Cl)C(=O)O (stereo not given) | inactive | inactive | inactive | inactive | inactive | inactive | inactive | inactive | inactive | inactive
45 | CCCCOC(=O)CCC(=O)OCCCC | inactive | inactive | inactive | inactive | inactive | inactive | inactive | inactive | inactive | inactive
46 | COC1=CC(=O)O[C@@H](/C=C/c2ccc3c(c2)OCO3)C1 | inactive | 0.414 µM (active) | inactive | inactive | inactive | inactive | – | inactive | inactive | inactive
